Whole data set: some 25,000 sequences, median “ln(normalized median fluorescence intensity)” near 6.7, cut for the highest 2% near 10. The sample holds the highest values, similar sequences and a random draw of the others, so the mix is not that of the screen.

The test relates to PfHDP1 homeodomain (GST-tagged). Put plainly: gcPBM binding intensity (ln(normalized median fluorescence intensity)); higher = stronger DNA binding. In outline: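 Binding intensity values are the highest Masliner-normalised natural-log median intensity among replicate spots of either probe orientation. The binding step lasted 1 h in 1× PBS with 1% milk, 0.2 mg/ml BSA, 0.5% salmon testes DNA and 0.03% Triton X-100, using GST-tagged P. falciparum DNA-binding domains expressed in E. coli on an Agilent 4 × 180k array of primer-extended double-stranded 36-bp intergenic genomic probes plus negative controls. Alexa488 anti-GST antibody and a 488 nm scan detected bound protein.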
Consider “TATATAAAAAATAGGTGGTCAACTTAAATATTTTAT [XGTACX_site4495]”, for which the “gcPBM binding intensity (ln)” value is 6.46.

Take “TATATATATTAGTGTGCACACTTTTTATTTTTATCC [CACACA_site8506]”: the “gcPBM binding intensity (ln)” value came to 10.5.

Turning to “TATTCGAACAAAAATACATGCACATATGCATAATAA [TGCATGCA_site171]”, the “gcPBM binding intensity (ln)” value worked out at 10.

Take “TCATTGAAAATTGTTGCACACATAATAATTAAATAT [CACACA_site8554]”: the “gcPBM binding intensity (ln)” value amounted to 9.46.

Take “ACATAAAATAAATATACACACATATGTATATATCAT [CACACA_site7424]”: the “gcPBM binding intensity (ln)” value came to 6.52.

“AATTAGACATAATATACACACATATATTATATATAT [CACACA_site2691]”: the “gcPBM binding intensity (ln)” value was 6.91.

On to “CTTATATTAATTATTACACACATATTTATAAATGCA [CACACA_site6501]”, for which the “gcPBM binding intensity (ln)” value turned out to be 6.66.

On to “TGTATATATTTGTGCACACCAAAGTTTGATTTTATT [CACACA_site1860]”, for which the “gcPBM binding intensity (ln)” value was determined as 11.4.

On to “TTTCCCTACCAAAAATGTACTTATAAGCGTTTTTAT [XGTACX_site739]”, for which the “gcPBM binding intensity (ln)” value stood at 6.5.

On to “ATGCATCATTTATTTGCACACCTATTATATACTTTT [CACACA_site2097]”, for which the “gcPBM binding intensity (ln)” value is 10.1.

Turning to “AGTGATTATTAATAATGTACATATCTATAAATATAT [XGTACX_site4734]”, the “gcPBM binding intensity (ln)” value worked out at 6.43.

For “ATCTTTCATCTACCAAGTACAAATTACTTTTTTTTT [XGTACX_site7001]”, the “gcPBM binding intensity (ln)” value came to 6.79.

On to “AAAATATAAATATATTGTACTGTTATATAATAAAAT [XGTACX_site2132]”, for which the “gcPBM binding intensity (ln)” value is 6.41.

In the case of “AATTTTTTTTTTTTGTTGCACTTTTAGAGTTTTAAT [GTGCAC_site9519]”, the “gcPBM binding intensity (ln)” value is 7.37.

Take “TATCCTAACTTTAGATGTACACAAATAAAAAAAAAA [XGTACX_site4491]”: the “gcPBM binding intensity (ln)” value turned out to be 6.32.

As to “TTCTGTATAATATAAAAACAAAAATTAAATTAAAAC [CACACA_negctrl_site81]”, the “gcPBM binding intensity (ln)” value worked out at 6.43.

In the case of “ATGAGTGCACAAATATATATATATATATATATATAT [CACACA_negctrl_site404]”, the “gcPBM binding intensity (ln)” value was determined as 10.7.

As to “TATATATATAATATTGCACACAAAATTAAAAGTAAA [CACACA_site7889]”, the “gcPBM binding intensity (ln)” value came out at 9.61.

Turning to “GTACTTGTATTATGCACACATATAATTAAACATATA [CACACA_site3312]”, the “gcPBM binding intensity (ln)” value was 10.1.

For “CCATTTTAAATATGCACACAGATGCACTAACCCATT [CACACA_site1883]”, the “gcPBM binding intensity (ln)” value was determined as 9.9.

As to “CATTTTTTTTTATAAATACACACGTACGGGTGCATA [CACACA_site1569]”, the “gcPBM binding intensity (ln)” value was 7.38.

With “TTTATTTTAACTTGTTCACACATTTGAATAAATAAA [CACACA_site5064]”, the “gcPBM binding intensity (ln)” value was determined as 6.3.

In the case of “AACAAACACAGACACACACACACACCCAAATGATTA [CACACA_site2431]”, the “gcPBM binding intensity (ln)” value stood at 6.98.

For “TCAATTAGACGAAAATGTACATATGTATATATTTTT [XGTACX_site5027]”, the “gcPBM binding intensity (ln)” value was 6.25.

As for “TATATAATATATTAATGTACTTAAAATATATTCTAT [XGTACX_site1235]”, the “gcPBM binding intensity (ln)” value was 6.16.

With “TTGCAAATATATGGTTGTACTCAAAAAAAAAAAAAA [XGTACX_site6975]”, the “gcPBM binding intensity (ln)” value was 6.47.

As for “AAGAAAAATATTCGTGTGCACAGAAGTATATGTGTG [GTGCAC_site9814]”, the “gcPBM binding intensity (ln)” value came out at 11.

Consider “ATACTATAATATAAAACACACATATGTACCTTCTAA [CACACA_site7323]”, for which the “gcPBM binding intensity (ln)” value was determined as 6.67.

For the sequence “TACAGATATTATTGCACACATATAAAATACCCCCAA [CACACA_site6014]”, the “gcPBM binding intensity (ln)” value was determined as 10.4.

Take “TTTTGAAAAAATTTTTATAAAAGAATAAAATTATTA [XGTACX_negctrl_site570]”: the “gcPBM binding intensity (ln)” value was 6.06.

In the case of “TTATGATAACTTTGCACACACTTAGGAAAAGTTATG [CACACA_site6836]”, the “gcPBM binding intensity (ln)” value is 10.6.

In the case of “AAAATTTAATATAATGCACACATAAAAAAAAAATCA [CACACA_site7882]”, the “gcPBM binding intensity (ln)” value came out at 10.7.

Regarding “TATTCTAGTCTGCTTACACACATATTTATATTTATA [CACACA_site7432]”, the “gcPBM binding intensity (ln)” value was determined as 7.53.

In the case of “TATGTGTATTTATTTGCATGTTGGTTGTATTTTTTC [TGCATGCA_site479]”, the “gcPBM binding intensity (ln)” value is 6.94.

Consider “AATATAAATAAAAACACACACACACCGATATATATA [CACACA_site5283]”, for which the “gcPBM binding intensity (ln)” value is 7.05.

Regarding “AATAATGAAGCTTATGCACACGTTCATTATTTATAT [CACACA_site5736]”, the “gcPBM binding intensity (ln)” value was 10.6.

As for “ATTTTTTTTTTTTTTTTTTTTGCACCATAAAATAAT [CACACA_negctrl_site1324]”, the “gcPBM binding intensity (ln)” value was 10.1.

With “ACTATATATATAAGTGCATGTTCATTATACCTAAAG [TGCATGCA_site696]”, the “gcPBM binding intensity (ln)” value amounted to 7.49.

As to “TTTATTGCTCTATATGCACACCTTAATTCTTCATTT [CACACA_site8682]”, the “gcPBM binding intensity (ln)” value is 11.1.

In the case of GAATAAATATTAAATGTGCACTTGAATAGATGTAAA, the “gcPBM binding intensity (ln)” value worked out at 9.88.

For the sequence “TTACATATATTGGGGTGTACATATATTTTCCTTCAC [XGTACX_site6224]”, the “gcPBM binding intensity (ln)” value was found to be 7.35.

Take “TATTTAACACCTTATACACACTTTCTTCCTTTTTTA [CACACA_site4590]”: the “gcPBM binding intensity (ln)” value was 7.12.

“AAAATCTAATATAATGCACACATAAAAAAAAATCAA [CACACA_site9211]”: the “gcPBM binding intensity (ln)” value was 9.65.

With “TCCCTTAATTTTGTGTGTACATATAATATATTTTTA [XGTACX_site2789]”, the “gcPBM binding intensity (ln)” value worked out at 6.76.

As for “ATAATATAAATATACACACACACATATATATATATA [CACACA_site2905]”, the “gcPBM binding intensity (ln)” value worked out at 9.28.

Consider “ATACTAAATGAACACACACACATATAGATTTATAAC [CACACA_site6200]”, for which the “gcPBM binding intensity (ln)” value was found to be 6.87.

Take “AAATAGTTGTTATGGGTGCAAACCACATATATATAA [GTGCAC_site9428]”: the “gcPBM binding intensity (ln)” value turned out to be 8.79.

For “TCAAGTATTAAAATGGGTACATAAATATGTGTATAT [XGTACX_site5884]”, the “gcPBM binding intensity (ln)” value turned out to be 6.63.

Regarding “CCTAAATTATATTATGCACACTTAAAAATATATTTA [CACACA_site5861]”, the “gcPBM binding intensity (ln)” value was 9.95.

In the case of “GTAGGCATTAAAAAATGTACAAAATATTATGAATTG [XGTACX_site1615]”, the “gcPBM binding intensity (ln)” value was 6.32.

Consider “TGATTCACTATAGTAGTGCATATTATATATATATAT [GTGCAC_site9975]”, for which the “gcPBM binding intensity (ln)” value stood at 9.23.

TATATATATATAATAGTGCATAAATAAATATATAAA: the “gcPBM binding intensity (ln)” value is 9.

On to “AATTTATTTTTAAAAAGTACATACTTAAGAAAACGA [XGTACX_site3660]”, for which the “gcPBM binding intensity (ln)” value came to 6.85.

Regarding “ATATTTGTATAAATTGCACACTTTATTTTTTTTAAG [CACACA_site1558]”, the “gcPBM binding intensity (ln)” value stood at 9.86.

Take “ATATATATATAGTGCACACATATAAAATATATATAA [CACACA_site2745]”: the “gcPBM binding intensity (ln)” value is 10.8.

Consider “TTTTATGATAATTTTGCACACACTTAGGAAAAATTA [CACACA_site1556]”, for which the “gcPBM binding intensity (ln)” value is 10.4.

In the case of “TTTTTTATTCTTTTTGCACACAGGAAATTTACAGAT [CACACA_site1090]”, the “gcPBM binding intensity (ln)” value was found to be 10.6.

With “CCAATACTGTTTAAATGTACAAGTAGGAGGTTAATT [XGTACX_site7260]”, the “gcPBM binding intensity (ln)” value was 6.64.

For the sequence “CTATTTCAATTTAGTGCACACATTTTAATTTATAAG [CACACA_site2040]”, the “gcPBM binding intensity (ln)” value was determined as 10.9.

For the sequence “TTTTTTTTTTTTGGTGCATGCACATTTTGTTTTTTT [TGCATGCA_site570]”, the “gcPBM binding intensity (ln)” value came out at 10.

Take “TTGATGTATACAATGTAGATTATTTAATATTTCAAT [GTGCAC_negctrl_site203]”: the “gcPBM binding intensity (ln)” value is 6.12.

For the origin of these results see the supplement of paper PMC11417369.
